# Screening data from PubChem BioAssay.
# Apoferritin bind = candidate novel general anesthetic via apoferritin binding | P02791 | apoferritin/1-aminoanthracene competitive binding, fluorescence | Potency, µM (doses to about 77.5 µM), most hits filed as inhibitors | 350,000 tested, 0.074% active | AID 485281; active means well fitted inhibition curve with a large enough effect; inconclusive means small, poorly fitted or top-dose-only effect; inactive means no such curve, though single readings can be large or run the other way; further: nearly all actives have a fitted effect of over 20% in size
# Target sequence (P02791 2-175 limits assumed): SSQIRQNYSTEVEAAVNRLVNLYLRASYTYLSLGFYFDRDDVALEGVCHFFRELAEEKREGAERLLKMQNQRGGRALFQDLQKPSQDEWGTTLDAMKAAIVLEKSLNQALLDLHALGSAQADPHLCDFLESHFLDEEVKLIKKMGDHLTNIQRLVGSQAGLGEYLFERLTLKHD
#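 Concentration-response curves derived by four-parameter Hill fitting of normalized fluorescence, where compounds displaced 1-AMA from 10 uM horse apoferritin following a brief 10 min room-temperature incubation; propofol titration acted as positive control.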
# D2 PAM-1 = D2 dopamine receptor (human) potentiation; P14416; HEK293 T-REx D2, calcium flux, EC20 dopamine potentiation; potentiation, % at 10 µM; 340,000 tested, 0.34% active;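 active means potentiation over 3 SD above the plate norm, cut at about 30% in these data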
# Target sequence (P14416 whole entry, looked up): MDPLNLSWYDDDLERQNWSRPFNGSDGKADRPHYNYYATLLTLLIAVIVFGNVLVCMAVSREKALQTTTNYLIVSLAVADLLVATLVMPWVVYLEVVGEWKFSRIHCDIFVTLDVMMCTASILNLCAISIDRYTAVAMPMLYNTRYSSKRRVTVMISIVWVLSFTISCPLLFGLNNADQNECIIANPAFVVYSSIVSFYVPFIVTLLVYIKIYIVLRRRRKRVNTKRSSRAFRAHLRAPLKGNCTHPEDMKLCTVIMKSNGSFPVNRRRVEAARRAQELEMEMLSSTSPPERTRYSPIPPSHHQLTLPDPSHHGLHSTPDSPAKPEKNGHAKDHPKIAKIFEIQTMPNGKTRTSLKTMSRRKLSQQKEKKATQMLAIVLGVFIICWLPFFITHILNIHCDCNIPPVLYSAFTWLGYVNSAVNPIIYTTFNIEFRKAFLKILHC
#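 Using a no-wash calcium dye in inducible, force-coupled HEK293 Trex cells expressing D2, we tracked fluorescence each second for 180 s after compound, then for 180 s after EC20 dopamine to detect augmented signalling.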
# D2 ag-1 = activates the human D2 dopamine receptor; P14416; HEK293 T-REx D2 cells, calcium flux agonist mode; activation, % at 2 µM; 340,000 tested, 0.53% active;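 active means activation over 3 SD above normal in the single-dose calcium agonist read, cut at about 30% in these data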
#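 Agonism scored from kinetic calcium signal (1 read/sec, 180 s) following compound pin transfer, after a 10 s baseline. Cells: HEK293 Trex line expressing inducible D2 receptor coupled to calcium, dye-loaded after overnight culture at 30 C.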
# D2 PAM-2 = positive allosteric modulators of human D2 dopamine receptor. potentiation, % (test concentration not listed). P14416. AID 624464. DiscoveRx D2 beta-arrestin cells, luminescence, 90 min; 100% = 57 uM dopamine signal. 360,000 tested, 0.23% active; in the data active means potentiation above about 50%; inconclusive means mostly about 30% to 49%
#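 PathHunter D2 cells, attached overnight at 37 deg C, received compound in DMSO plus dopamine at EC20 (50 nM final) for 90 min at 37 deg C. Beta-arrestin recruitment was read as luminescence after 1 h with detection reagent at ambient temperature.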
# D2 ag-2 = human D2 receptor agonism in beta-arrestin assay | P14416 | DiscoveRx PathHunter D2 beta-arrestin, luminescence, 90 min; 100% = 57 uM dopamine signal | activation, % (no concentration beside the values) | 360,000 tested, 0.084% active | AID 624465; in the data active means activation above about 40%; inconclusive means between about 15% and that limit
#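 DiscoveRx PathHunter D2 beta-arrestin cells (2,100/well) attached overnight, then compound-stimulated 90 min at 37 C in HBSS/10 mM HEPES/0.1% Tween-20 buffer; beta-galactosidase complementation read by luminescence after 1 h at ambient temperature. Dopamine 57 uM final (EC100) as control.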
# D2 antagonist = antagonizes the human D2 dopamine receptor | P14416 | AID 485344 | HEK293 TREx D2 cells, calcium flux, dopamine EC80 | 340,000 tested, 2% active | inhibition, % at 10 µM; in the data active means inhibition above about 30%; inactive means below that, where a call was filed
#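 Calcium flux kinetic readout in an inducible HEK293 TREx D2 line plated overnight at 30 C. After 180 s compound exposure, an EC80 dopamine challenge follows with another 180 s kinetic read to detect antagonism.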
# Hits are given with their value; – = inactive; ? = inconclusive; · = no result shown; [ ] = remark or other dose. Hits are enriched below; roughly 2.5% of the tested compounds scored in any of these assays.
SMILES,Apoferritin bind,D2 PAM-1,D2 ag-1,D2 PAM-2,D2 ag-2,D2 antagonist
CCCC(C(=O)NC1CCCC1)N(CC1CCCO1)C(=O)CNS(=O)(=O)c1ccc(F)cc1 (configuration not stated),–,–,–,–,–,31.8
CCCCCCCC(=O)N/N=C(\C)c1ccc(O)cc1O,–,–,–,–,–,72
C/C(Cc1ccccc1)=N/NC(=O)CNC(=O)C(c1ccccc1)c1ccccc1,–,–,–,–,–,–
Cc1cccc(NC(=O)CSc2nc(C)c(Cc3ccccc3)c(=O)[nH]2)c1C,–,–,–,·,·,–
COc1cccc(CN2CCNC(=O)C2CC(=O)N(C)CCc2ccccn2)c1OC (configuration not stated),–,–,–,·,·,–
COc1cccc(C2=NOC(C(=O)Nc3ccc4c(c3)OCO4)C2)c1OC (configuration not stated),–,–,–,–,–,60
COc1cccc(OC)c1C(=O)OCC(=O)NC1CCCCCC1,·,–,–,–,–,82
COc1ccc(C(CNC(=S)NCc2ccccc2)N2CCCC2)cc1 (configuration not stated),–,–,–,–,–,41
OCC[C@@H]1C[C@@H](O)[C@H](O)[C@@]2(CCCO2)O1,·,·,·,–,–,·
O=C(O)CCC(=O)N(Cc1ccco1)C1CC(=O)N(c2ccccc2)C1=O (configuration not stated),–,–,–,–,–,–
C#CCOCCOCCOCCNc1nc(N2CCN(C(=O)[C@H](C)n3cc(CCCN=C(N)N)nn3)CC2)nc(N2CCN(C(=O)[C@H](CCCCN)n3cc(CCCC)nn3)CC2)n1,–,–,–,·,·,31
COc1cc2[nH]c(C(=O)NCCc3ccccc3)cc2c(OC)c1OC,–,–,–,–,–,79
CC(C)(CN1CCN(Cc2ccccc2)CC1)NS(=O)(=O)c1ccc(Cl)cc1,–,–,–,–,–,44
COc1ccc2c(c1)C(=O)N(c1ccc(C)cc1C)C(=O)C2(C)C,–,–,–,–,–,–
CCN1C(=O)[C@H]2[C@H]3[C@H](O)[C@H](O)C/C(=N/NC(=O)OCc4ccc(OC)cc4)[C@H]3CC[C@@H]2C1=O,–[15.3 µM],·,·,·,·,·
CC1CCN(CCc2nc3cc(NC(=O)COc4ccccc4)ccc3n2C)CC1,–,–,–,–,–,59
Cc1cc(C)nc(NC(=O)c2ccc(Br)s2)n1,–,–,–,–,–,–
COc1ccc2oc(C)c(C(=O)NN)c2c1,–,–,–,–,–,–
CCN(CC)S(=O)(=O)c1ccc(S(=O)(=O)Nc2cc3c(cc2C(C)=O)OCO3)cc1,–,–,–,–,–,–
Cc1ccc(/C(O)=C2\C(=O)C(=O)N(C)C2c2ccccc2)cc1 (configuration not stated),·,·,·,–,–,·
O=C1CC2(CCCC2)CC(=O)N1CCCCN1CCN(c2ncccn2)CC1,–,–,–,–,–,87.9
Cc1ccc(S(=O)(=O)O/N=C2\CCCc3ccccc32)cc1,–,–,–,–,–,–
COc1cc(/C=C/CN2CCC(Oc3ccc(C(=O)N4CCCC4)cc3)CC2)ccc1O,–,–,–,–,–,–
Cn1c(CN2CCCC2)nc2cc(NC(=O)COc3ccc(Cl)cc3)ccc21,–,–,–,–,–,41
Cc1cc(/C=N/n2cnnc2)c(C)n1-c1ccc(C(=O)O)cc1,–,–,–,–,–,–
SMILES,Apoferritin bind,D2 PAM-1,D2 ag-1,D2 PAM-2,D2 ag-2,D2 antagonist
CCOc1ccc(OCc2cccc(C(=O)O)c2)cc1,–,–,–,–,–,–
Cc1cccc(N2CCN(CC(O)COc3ccc(Cl)cc3)CC2)c1 (configuration not stated),–,–,–,–,–,58.3
Cn1c(CCN2CCCCC2)nc2cc(NC(=O)COc3ccc(Cl)cc3)ccc21,–,–,–,–,–,–
CC(=O)c1c(C)[nH]c(C(=O)N(C)CC(=O)Nc2ccc(Cl)c(C(F)(F)F)c2)c1C,–,–,–,–,–,39.3
Cc1ccc(S(=O)(=O)Nc2ccc3c(c2)nc(CCN2CCCC2)n3C)cc1,–,–,–,–,–,39
Cc1ccc(NC(=O)c2c(C(F)(F)F)nn(C)c2Cl)cc1C,–,–,–,–,–,–
Oc1ccc(Br)cc1-c1n[nH]c(=S)n1Cc1ccccc1,–,–,–,–,–,–
COc1cccc(C(=O)N2CCN(C(=O)c3cccc(F)c3)CC2)c1,–,–,·,–,–,·
CCCCOc1ccc(S(=O)(=O)NNC(=O)c2cc3ccccc3o2)cc1,–,–,–,–,–,44.2
Cc1ccc(NC(=O)NC2OC(=O)c3ccccc32)cc1 (configuration not stated),·,·,·,–,–,·
COc1cc2c(cc1OC)CN(C(=O)Nc1ccccc1Cl)CC2,–,–,–,–,–,35
Cc1ccc(CNC(=O)C2CCC(=O)N(Cc3cccc(C(F)(F)F)c3)C2)o1 (configuration not stated),·,·,·,–,–,·
CCN(CC)c1ccc(/C=C(/C#N)c2nc3ccc(C)cc3[nH]2)c(OC(C)C)c1,–,–,42.2,–,–,–
O=CC1=C(N2CCOCC2)/C(=C\c2ccccc2)CC1,–,33,–,–,–,–
COc1ccc(/C=N/NC(=O)C(=O)NCc2cccnc2)cc1OC,–,–,–,–,–,33
Cn1c(CC(=O)NNC(=O)c2ccc(F)cc2Cl)nc2ccccc21,·,–,–,–,–,–
Cc1ccc(S(=O)(=O)Cn2nnnc2C(C(C)C)N2CCN(C(=O)c3ccco3)CC2)cc1 (configuration not stated),·,·,·,–,–,·
CC(=O)N1c2ccc(S(=O)(=O)N(C)CC(=O)N3CCCC3)cc2CC1C (configuration not stated),–,42,–,–,–,–
CCOC(=O)N1CCN(C(=O)c2cn(CC)c3ccc(S(=O)(=O)N(C)C4CCCCC4)cc3c2=O)CC1,–,–,–,–,–,–
COc1ccc(S(=O)(=O)N(C)CC(=O)NCc2ccco2)cc1OC,–,–,–,–,–,33.7
CC(C)(C)c1ccc(C(=O)Nc2ccc([N+](=O)[O-])cn2)cc1,–,–,–,–,–,35.6
O=C(CCCOc1ccccc1)N1CCN(C(=O)c2ccco2)CC1,–,–,–,–,–,–
COc1cc2[nH]c(C(=O)NCc3ccccc3)cc2c(OC)c1OC,–,–,–,–,–,84
COc1ccc(C(=O)NNC(=O)COc2ccc(Cl)cc2C)cc1S(=O)(=O)N1CCOCC1,·,–,–,–,–,33
Cc1cccc(NC(=O)COC(=O)c2cccc3c2C(=O)c2ccccc2C3=O)c1C,–,–,–,89.7,?,–
Cn1c(Cn2nnc3ccccc32)nnc1SCC(=O)N1c2ccccc2CCc2ccccc21,–,–,–,–,–,–
Cc1cc(/C=C2/C(=O)N(C)C(=S)N2C)ccc1N1CCCC1,–,–,32,–,–,–
CC(=O)CCc1ccc(OCCCCN2CCC(Cc3ccccc3)CC2)cc1,–,–,–,–,–,54
N#CCCn1cc(CNC2CCC(O)CC2)c2ccccc21 (configuration not stated),–,30,–,–,–,–
